Reference: ChEMBL document CHEMBL1961873, “Compounds: GSK PKIS; Assays: Nanosyn kinase panel” (2012)

Tests used:
[1] = molecular target: Dual specificity protein kinase CLK3 (Homo sapiens) (UniProt P49761); settings: at 1 µM;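 further: each value is the mean inhibition of CLK3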
[2] = molecular target: Dual specificity tyrosine-phosphorylation-regulated kinase 1A (Homo sapiens) (UniProt Q13627); settings: at 0.1 µM
[3] = molecular target: Dual specificity tyrosine-phosphorylation-regulated kinase 1A (Homo sapiens) (UniProt Q13627); settings: at 1 µM
[4] = molecular target: Dual specificity tyrosine-phosphorylation-regulated kinase 1B (Homo sapiens) (UniProt Q9Y463); settings: at 0.1 µM
[5] = molecular target: Dual specificity tyrosine-phosphorylation-regulated kinase 1B (Homo sapiens) (UniProt Q9Y463); settings: at 1 µM
[6] = molecular target: T1, Dual specificity tyrosine-phosphorylation-regulated kinase 2 (Homo sapiens) (UniProt Q92630); settings: at 0.1 µM
T1 sequence (whole entry): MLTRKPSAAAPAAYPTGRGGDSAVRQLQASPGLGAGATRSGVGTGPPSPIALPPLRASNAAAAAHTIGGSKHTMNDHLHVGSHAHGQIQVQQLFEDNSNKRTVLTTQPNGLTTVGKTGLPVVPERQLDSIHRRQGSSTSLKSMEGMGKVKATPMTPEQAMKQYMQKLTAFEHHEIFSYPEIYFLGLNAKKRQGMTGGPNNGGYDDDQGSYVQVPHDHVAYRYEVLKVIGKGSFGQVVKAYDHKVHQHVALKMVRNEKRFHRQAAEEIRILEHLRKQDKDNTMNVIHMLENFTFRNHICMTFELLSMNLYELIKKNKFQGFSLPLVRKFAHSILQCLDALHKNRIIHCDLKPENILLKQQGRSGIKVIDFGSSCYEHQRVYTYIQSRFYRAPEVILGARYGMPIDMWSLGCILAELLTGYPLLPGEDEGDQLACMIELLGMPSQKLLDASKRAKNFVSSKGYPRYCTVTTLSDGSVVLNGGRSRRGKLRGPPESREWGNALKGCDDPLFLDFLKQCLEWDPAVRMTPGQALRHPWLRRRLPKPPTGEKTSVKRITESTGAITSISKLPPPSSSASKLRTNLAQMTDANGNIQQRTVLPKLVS

[7] = molecular target: T1, Dual specificity tyrosine-phosphorylation-regulated kinase 2 (Homo sapiens); settings: at 1 µM
[8] = molecular target: Glycogen synthase kinase-3 alpha (Homo sapiens) (UniProt P49840); settings: at 0.1 µM
[9] = molecular target: Glycogen synthase kinase-3 alpha (Homo sapiens) (UniProt P49840); settings: at 1 µM
[10] = molecular target: Glycogen synthase kinase-3 beta (Homo sapiens) (UniProt P49841); settings: at 0.1 µM
[11] = molecular target: Glycogen synthase kinase-3 beta (Homo sapiens) (UniProt P49841); settings: at 1 µM
[12] = molecular target: Homeodomain-interacting protein kinase 1 (Homo sapiens) (UniProt Q86Z02); settings: at 0.1 µM
[13] = molecular target: Homeodomain-interacting protein kinase 1 (Homo sapiens) (UniProt Q86Z02); settings: at 1 µM
[14] = molecular target: T2, Homeodomain-interacting protein kinase 4 (Homo sapiens) (UniProt Q8NE63); settings: at 0.1 µM
T2 sequence (whole entry): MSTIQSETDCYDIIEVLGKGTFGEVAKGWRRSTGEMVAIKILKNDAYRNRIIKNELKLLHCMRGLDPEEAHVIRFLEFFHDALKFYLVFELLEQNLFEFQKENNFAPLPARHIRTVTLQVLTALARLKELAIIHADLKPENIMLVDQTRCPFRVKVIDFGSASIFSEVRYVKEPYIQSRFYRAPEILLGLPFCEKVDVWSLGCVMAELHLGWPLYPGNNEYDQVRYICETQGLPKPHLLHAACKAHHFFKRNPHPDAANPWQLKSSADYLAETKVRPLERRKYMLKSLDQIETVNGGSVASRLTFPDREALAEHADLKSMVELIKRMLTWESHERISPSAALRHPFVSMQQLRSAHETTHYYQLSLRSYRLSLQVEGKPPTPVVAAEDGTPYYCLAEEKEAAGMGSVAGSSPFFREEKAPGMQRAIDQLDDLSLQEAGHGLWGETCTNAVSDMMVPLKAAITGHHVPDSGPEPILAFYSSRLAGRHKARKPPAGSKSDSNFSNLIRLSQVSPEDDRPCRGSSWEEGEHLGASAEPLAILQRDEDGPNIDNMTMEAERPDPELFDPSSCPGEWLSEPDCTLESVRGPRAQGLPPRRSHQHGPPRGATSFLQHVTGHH

[15] = molecular target: T2, Homeodomain-interacting protein kinase 4 (Homo sapiens); settings: at 1 µM
[16] = molecular target: Mitogen-activated protein kinase 9 (Homo sapiens) (UniProt P45984); settings: at 0.1 µM
[17] = molecular target: Mitogen-activated protein kinase 9 (Homo sapiens) (UniProt P45984); settings: at 1 µM
[18] = molecular target: Mitogen-activated protein kinase 1 (Homo sapiens) (UniProt P28482); settings: at 0.1 µM
[19] = molecular target: Mitogen-activated protein kinase 1 (Homo sapiens) (UniProt P28482); settings: at 1 µM
[20] = molecular target: Mitogen-activated protein kinase 3 (Homo sapiens) (UniProt P27361); settings: at 0.1 µM;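 further: each value is a mean inhibition figure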
Sequence of Mitogen-activated protein kinase 3 (Homo sapiens) (P27361 whole entry): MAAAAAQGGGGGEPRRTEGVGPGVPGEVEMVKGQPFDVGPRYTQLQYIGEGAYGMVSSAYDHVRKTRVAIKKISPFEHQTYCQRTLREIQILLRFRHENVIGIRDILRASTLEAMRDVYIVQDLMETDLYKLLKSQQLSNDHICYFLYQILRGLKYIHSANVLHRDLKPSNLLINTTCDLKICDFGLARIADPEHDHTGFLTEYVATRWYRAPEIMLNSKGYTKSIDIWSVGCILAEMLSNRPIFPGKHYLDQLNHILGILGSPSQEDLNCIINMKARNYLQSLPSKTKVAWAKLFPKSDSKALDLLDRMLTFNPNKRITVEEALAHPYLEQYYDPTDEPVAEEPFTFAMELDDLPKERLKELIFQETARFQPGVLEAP

Sequence of Glycogen synthase kinase-3 alpha (Homo sapiens) (P49840 2-483 limits assumed): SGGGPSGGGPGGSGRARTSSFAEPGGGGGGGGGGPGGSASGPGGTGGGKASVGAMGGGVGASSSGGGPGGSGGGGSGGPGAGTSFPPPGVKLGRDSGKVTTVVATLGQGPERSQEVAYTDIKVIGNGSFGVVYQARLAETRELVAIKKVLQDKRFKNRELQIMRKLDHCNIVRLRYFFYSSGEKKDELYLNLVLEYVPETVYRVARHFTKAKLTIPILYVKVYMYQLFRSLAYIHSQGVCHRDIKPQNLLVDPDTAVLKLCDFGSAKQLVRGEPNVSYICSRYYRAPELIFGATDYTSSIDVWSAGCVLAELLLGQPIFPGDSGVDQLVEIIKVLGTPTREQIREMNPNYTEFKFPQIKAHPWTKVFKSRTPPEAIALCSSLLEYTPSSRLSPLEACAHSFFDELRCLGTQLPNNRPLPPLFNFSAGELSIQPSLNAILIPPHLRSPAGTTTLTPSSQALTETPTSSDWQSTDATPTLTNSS
Sequence of Mitogen-activated protein kinase 1 (Homo sapiens) (P28482 whole entry): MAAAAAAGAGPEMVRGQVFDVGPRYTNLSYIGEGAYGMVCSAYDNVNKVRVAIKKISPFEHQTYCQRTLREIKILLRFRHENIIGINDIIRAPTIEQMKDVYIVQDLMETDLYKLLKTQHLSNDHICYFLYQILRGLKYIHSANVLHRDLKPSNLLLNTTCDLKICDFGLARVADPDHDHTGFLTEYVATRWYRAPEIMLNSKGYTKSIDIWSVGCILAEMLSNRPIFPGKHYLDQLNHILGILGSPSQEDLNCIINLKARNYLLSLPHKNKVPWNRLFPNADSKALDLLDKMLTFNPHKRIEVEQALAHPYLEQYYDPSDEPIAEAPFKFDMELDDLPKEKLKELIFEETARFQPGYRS
Sequence of Dual specificity tyrosine-phosphorylation-regulated kinase 1B (Homo sapiens) (Q9Y463 whole entry, looked up): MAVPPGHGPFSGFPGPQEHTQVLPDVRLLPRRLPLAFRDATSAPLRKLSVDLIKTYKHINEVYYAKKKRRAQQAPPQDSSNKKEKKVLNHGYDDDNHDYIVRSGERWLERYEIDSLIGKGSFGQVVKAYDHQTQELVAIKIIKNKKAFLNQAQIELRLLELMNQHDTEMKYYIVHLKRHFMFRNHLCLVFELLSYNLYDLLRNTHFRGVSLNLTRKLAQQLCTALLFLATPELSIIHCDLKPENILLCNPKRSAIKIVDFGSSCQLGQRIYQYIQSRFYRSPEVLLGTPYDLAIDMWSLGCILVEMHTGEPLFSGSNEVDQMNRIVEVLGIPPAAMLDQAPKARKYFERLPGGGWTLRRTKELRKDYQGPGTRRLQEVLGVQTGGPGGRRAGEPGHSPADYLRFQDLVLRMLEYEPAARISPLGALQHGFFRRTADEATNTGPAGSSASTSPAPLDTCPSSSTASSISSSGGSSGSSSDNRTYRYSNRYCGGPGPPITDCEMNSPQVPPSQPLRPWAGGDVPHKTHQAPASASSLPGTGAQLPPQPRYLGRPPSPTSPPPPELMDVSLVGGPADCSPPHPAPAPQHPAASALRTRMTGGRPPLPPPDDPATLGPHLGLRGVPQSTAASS
Sequence of Dual specificity protein kinase CLK3 (Homo sapiens) (P49761 whole entry, looked up): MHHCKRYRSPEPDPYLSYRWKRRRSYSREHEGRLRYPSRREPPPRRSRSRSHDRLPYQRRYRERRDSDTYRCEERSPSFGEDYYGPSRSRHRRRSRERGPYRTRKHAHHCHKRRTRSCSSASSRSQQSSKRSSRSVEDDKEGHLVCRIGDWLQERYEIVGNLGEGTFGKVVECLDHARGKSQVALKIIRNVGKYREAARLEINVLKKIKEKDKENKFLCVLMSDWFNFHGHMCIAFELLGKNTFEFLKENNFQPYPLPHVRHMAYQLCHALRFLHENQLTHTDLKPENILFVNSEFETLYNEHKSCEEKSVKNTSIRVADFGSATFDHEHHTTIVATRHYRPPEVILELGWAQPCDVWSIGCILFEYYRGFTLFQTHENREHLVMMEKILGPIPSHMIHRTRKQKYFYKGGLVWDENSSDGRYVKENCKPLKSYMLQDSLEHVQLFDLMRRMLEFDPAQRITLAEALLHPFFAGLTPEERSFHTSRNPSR
Sequence of Glycogen synthase kinase-3 beta (Homo sapiens) (P49841 whole entry, looked up): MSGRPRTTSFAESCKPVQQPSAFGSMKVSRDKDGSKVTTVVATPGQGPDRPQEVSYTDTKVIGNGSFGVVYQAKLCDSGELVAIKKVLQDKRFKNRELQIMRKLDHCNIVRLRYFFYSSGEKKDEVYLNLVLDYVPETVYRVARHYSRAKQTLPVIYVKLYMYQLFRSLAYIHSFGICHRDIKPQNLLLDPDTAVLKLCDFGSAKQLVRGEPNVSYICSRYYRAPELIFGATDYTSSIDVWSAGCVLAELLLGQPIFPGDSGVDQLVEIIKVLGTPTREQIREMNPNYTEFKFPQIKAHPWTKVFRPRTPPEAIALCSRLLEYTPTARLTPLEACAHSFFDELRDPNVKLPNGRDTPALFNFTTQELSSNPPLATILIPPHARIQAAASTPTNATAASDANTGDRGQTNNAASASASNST
Sequence of Homeodomain-interacting protein kinase 1 (Homo sapiens) (Q86Z02 whole entry, looked up): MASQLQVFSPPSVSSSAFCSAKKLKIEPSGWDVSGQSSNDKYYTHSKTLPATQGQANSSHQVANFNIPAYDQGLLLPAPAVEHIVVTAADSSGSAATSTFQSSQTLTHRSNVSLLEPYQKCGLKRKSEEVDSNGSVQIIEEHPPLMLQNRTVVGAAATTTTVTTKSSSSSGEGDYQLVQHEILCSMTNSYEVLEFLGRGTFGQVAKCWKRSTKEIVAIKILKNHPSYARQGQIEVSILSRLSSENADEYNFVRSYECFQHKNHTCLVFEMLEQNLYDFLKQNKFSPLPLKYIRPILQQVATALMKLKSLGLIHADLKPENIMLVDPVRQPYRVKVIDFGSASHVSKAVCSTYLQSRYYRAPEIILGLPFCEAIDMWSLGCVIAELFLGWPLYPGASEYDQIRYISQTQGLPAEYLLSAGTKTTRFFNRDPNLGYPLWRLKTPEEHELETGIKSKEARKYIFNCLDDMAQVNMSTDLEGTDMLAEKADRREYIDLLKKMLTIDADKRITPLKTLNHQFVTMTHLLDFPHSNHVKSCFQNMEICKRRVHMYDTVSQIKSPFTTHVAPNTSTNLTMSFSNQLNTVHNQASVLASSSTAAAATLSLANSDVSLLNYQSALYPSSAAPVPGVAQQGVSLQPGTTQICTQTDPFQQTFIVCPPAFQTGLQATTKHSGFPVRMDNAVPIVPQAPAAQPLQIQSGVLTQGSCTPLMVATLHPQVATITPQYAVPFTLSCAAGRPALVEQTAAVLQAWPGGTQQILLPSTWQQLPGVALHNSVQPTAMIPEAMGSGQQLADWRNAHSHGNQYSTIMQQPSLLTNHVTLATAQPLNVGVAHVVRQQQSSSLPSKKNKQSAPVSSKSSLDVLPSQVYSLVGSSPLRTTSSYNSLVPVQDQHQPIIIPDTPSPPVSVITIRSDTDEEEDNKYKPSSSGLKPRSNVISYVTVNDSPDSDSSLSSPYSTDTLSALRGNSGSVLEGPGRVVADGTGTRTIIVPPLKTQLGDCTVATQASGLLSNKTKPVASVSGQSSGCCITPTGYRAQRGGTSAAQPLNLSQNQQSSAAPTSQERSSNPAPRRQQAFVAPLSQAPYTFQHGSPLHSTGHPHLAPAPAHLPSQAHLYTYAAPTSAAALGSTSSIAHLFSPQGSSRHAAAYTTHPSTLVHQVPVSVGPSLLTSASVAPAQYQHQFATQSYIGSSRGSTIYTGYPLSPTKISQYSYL
Sequence of Mitogen-activated protein kinase 9 (Homo sapiens) (P45984 whole entry, looked up): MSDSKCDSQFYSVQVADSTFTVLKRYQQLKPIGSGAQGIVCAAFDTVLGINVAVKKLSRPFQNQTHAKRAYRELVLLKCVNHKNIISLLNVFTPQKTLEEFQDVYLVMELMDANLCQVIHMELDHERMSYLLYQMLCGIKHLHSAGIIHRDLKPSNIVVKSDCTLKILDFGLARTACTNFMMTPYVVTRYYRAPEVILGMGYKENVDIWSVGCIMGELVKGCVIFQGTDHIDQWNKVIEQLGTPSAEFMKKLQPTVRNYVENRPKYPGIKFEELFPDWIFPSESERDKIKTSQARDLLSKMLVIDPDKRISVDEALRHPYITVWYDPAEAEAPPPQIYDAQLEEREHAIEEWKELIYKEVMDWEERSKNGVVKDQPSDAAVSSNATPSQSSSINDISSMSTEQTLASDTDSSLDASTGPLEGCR

Structure (SMILES): CS(=O)(=O)CCNCc1ccc(-c2ccc3ncnc(Nc4ccc(OCc5ccccc5)c(Br)c4)c3c2)o1
- inhibition [1]: -3.65%
- inhibition [2]: -3.54%
- inhibition [3]: -2.54%
- inhibition [4]: -5.79%
- inhibition [5]: -4.49%
- inhibition [6]: 2.81%
- inhibition [7]: 1.15%
- inhibition [8]: -0.62%
- inhibition [9]: -0.89%
- inhibition [10]: -1.65%
- inhibition [11]: -1.69%
- inhibition [12]: -5.84%
- inhibition [13]: -4.53%
- inhibition [14]: 0.44%
- inhibition [15]: 2.6%
- inhibition [16]: 2.5%
- inhibition [17]: 0.7%
- inhibition [18]: 5.3%
- inhibition [19]: 4.08%
- inhibition [20]: 5.25%

Structure (SMILES): CN1CCN(CCCNc2nc3ccc(Oc4ccc(NC(=O)Nc5cc(C(F)(F)F)ccc5F)cc4)cc3[nH]2)CC1
- inhibition [1]: -3.62%
- inhibition [2]: -4.06%
- inhibition [3]: -2.54%
- inhibition [4]: -2.52%
- inhibition [5]: -2.58%
- inhibition [6]: 0.8%
- inhibition [7]: -0.19%
- inhibition [8]: -2.85%
- inhibition [9]: 0.59%
- inhibition [10]: -2.95%
- inhibition [11]: -1.5%
- inhibition [12]: -6.94%
- inhibition [13]: -3.43%
- inhibition [14]: 6.45%
- inhibition [15]: 40.6%
- inhibition [16]: 3.11%
- inhibition [17]: 8.71%
- inhibition [18]: 1.47%
- inhibition [19]: 0.12%
- inhibition [20]: 1.55%

Structure (SMILES): CN(C)CCCNc1nccc(-c2c(-c3ccc(F)cc3)nn3cc(C(F)(F)F)ccc23)n1
- inhibition [1]: -2.17%
- inhibition [2]: -2.63%
- inhibition [3]: 1.55%
- inhibition [4]: -2.7%
- inhibition [5]: -0.43%
- inhibition [6]: 1.01%
- inhibition [7]: 2.09%
- inhibition [8]: 2.87%
- inhibition [9]: 7.76%
- inhibition [10]: 3.14%
- inhibition [11]: 7.7%
- inhibition [12]: -4.22%
- inhibition [13]: 1.54%
- inhibition [14]: 4.04%
- inhibition [15]: 8.4%
- inhibition [16]: 2.73%
- inhibition [17]: 11%
- inhibition [18]: 1.62%
- inhibition [19]: 2.71%
- inhibition [20]: 2.96%

Structure (SMILES): NCc1ccc(-n2c(-c3nonc3N)nc3cnccc32)cc1
- inhibition [1]: 3.13%
- inhibition [2]: 8.53%
- inhibition [3]: 37.5%
- inhibition [4]: 5.66%
- inhibition [5]: 36.4%
- inhibition [6]: 3.41%
- inhibition [7]: 4.54%
- inhibition [8]: 25.6%
- inhibition [9]: 67%
- inhibition [10]: 18.1%
- inhibition [11]: 60.1%
- inhibition [12]: 1.51%
- inhibition [13]: 9.18%
- inhibition [14]: 0.98%
- inhibition [15]: 5.32%
- inhibition [16]: 7.98%
- inhibition [17]: 6.05%
- inhibition [18]: 6.45%
- inhibition [19]: 8.32%
- inhibition [20]: 4.41%

Structure (SMILES): COC(=O)Nc1nc2ccc(Sc3ccc(NC(=O)Nc4cc(C(F)(F)F)ccc4F)cc3)cc2[nH]1
- inhibition [1]: 2.87%
- inhibition [2]: 0.92%
- inhibition [3]: 1.72%
- inhibition [4]: 1.9%
- inhibition [5]: 3.2%
- inhibition [6]: 0.2%
- inhibition [7]: 0.89%
- inhibition [8]: 0.12%
- inhibition [9]: 0.68%
- inhibition [10]: 2.16%
- inhibition [11]: 1.89%
- inhibition [12]: 1.74%
- inhibition [13]: 3.89%
- inhibition [14]: 3.14%
- inhibition [15]: 25.5%
- inhibition [16]: 33.9%
- inhibition [17]: 6.37%
- inhibition [18]: -0.51%
- inhibition [19]: -0.71%
- inhibition [20]: 1.68%

Structure (SMILES): COc1cc(N2CCN(C(C)C)CC2)ccc1Nc1nc(Nc2ccc(F)cc2C(=O)NC[C@@H](O)CO)c2cc[nH]c2n1
- inhibition [1]: 4.1%
- inhibition [2]: 0.93%
- inhibition [3]: 12.7%
- inhibition [4]: -2.96%
- inhibition [5]: 12%
- inhibition [6]: 3.04%
- inhibition [7]: 5.79%
- inhibition [8]: -1.27%
- inhibition [9]: 0.1%
- inhibition [10]: -0.78%
- inhibition [11]: -0.58%
- inhibition [12]: 9.42%
- inhibition [13]: 46.1%
- inhibition [14]: 32.3%
- inhibition [15]: 69.8%
- inhibition [16]: 14.9%
- inhibition [17]: 57.4%
- inhibition [18]: 0.55%
- inhibition [19]: 7.31%
- inhibition [20]: 6.47%

Structure (SMILES): CNC(=O)c1cncc(/C=C/c2c(C)cccc2C)c1
- inhibition [1]: -2.04%
- inhibition [2]: -1.29%
- inhibition [3]: 2.27%
- inhibition [4]: 0.49%
- inhibition [5]: 1.89%
- inhibition [6]: -0.14%
- inhibition [7]: -0.61%
- inhibition [8]: -2.93%
- inhibition [9]: -0.82%
- inhibition [10]: -1.93%
- inhibition [11]: -0.33%
- inhibition [12]: -0.47%
- inhibition [13]: 2.67%
- inhibition [14]: 1.19%
- inhibition [15]: 6.66%
- inhibition [16]: 2.54%
- inhibition [17]: 1.94%
- inhibition [18]: -3.06%
- inhibition [19]: 0.43%
- inhibition [20]: 0.86%

Structure (SMILES): Fc1ccc(-c2nc3n(c2-c2ccncc2)CCS3)cc1
- inhibition [1]: -2.32%
- inhibition [2]: 0.54%
- inhibition [3]: 0.87%
- inhibition [4]: -3.06%
- inhibition [5]: -3.89%
- inhibition [6]: 2.91%
- inhibition [7]: 2.31%
- inhibition [8]: -0.87%
- inhibition [9]: 3.8%
- inhibition [10]: -1.43%
- inhibition [11]: 7.8%
- inhibition [12]: -4.87%
- inhibition [13]: -3.92%
- inhibition [14]: 0.39%
- inhibition [15]: 1.1%
- inhibition [16]: 7.66%
- inhibition [17]: 25.9%
- inhibition [18]: 3.06%
- inhibition [19]: 5.59%
- inhibition [20]: 2.96%

Structure (SMILES): COc1ccc2cc(-c3c(-c4ccncc4)nc(-c4ccc([S+](C)[O-])cc4C)n3C)ccc2c1 (centres undefined)
- inhibition [1]: 2.67%
- inhibition [2]: 2%
- inhibition [3]: 7.26%
- inhibition [4]: 2.45%
- inhibition [5]: 6.41%
- inhibition [6]: -0.45%
- inhibition [7]: 0%
- inhibition [8]: 7.28%
- inhibition [9]: 15.4%
- inhibition [10]: 5.99%
- inhibition [11]: 14.7%
- inhibition [12]: 3.05%
- inhibition [13]: 6.01%
- inhibition [14]: 2.25%
- inhibition [15]: 5.99%
- inhibition [16]: 0.79%
- inhibition [17]: 8.03%
- inhibition [18]: -0.46%
- inhibition [19]: -2.44%
- inhibition [20]: 0.3%

Structure (SMILES): CCN(CC)Cc1ccc(Nc2nccc(-c3cnn4ncccc34)n2)cc1
- inhibition [1]: 5.2%
- inhibition [2]: 40%
- inhibition [3]: 88%
- inhibition [4]: 43.6%
- inhibition [5]: 69.2%
- inhibition [6]: 5.06%
- inhibition [7]: 25.7%
- inhibition [8]: 24.4%
- inhibition [9]: 65.8%
- inhibition [10]: 18%
- inhibition [11]: 62.3%
- inhibition [12]: 50.6%
- inhibition [13]: 71.9%
- inhibition [14]: 18.1%
- inhibition [15]: 59%
- inhibition [16]: 6.18%
- inhibition [17]: 30.9%
- inhibition [18]: 6.89%
- inhibition [19]: 15.8%

Structure (SMILES): COc1cccc(-n2cnc3c(N/N=C/c4ccncc4)ncnc32)c1
- inhibition [1]: -2.92%
- inhibition [2]: -3.39%
- inhibition [3]: 2.17%
- inhibition [4]: -3.26%
- inhibition [5]: -0.65%
- inhibition [6]: 0.79%
- inhibition [7]: 2.96%
- inhibition [8]: 3.64%
- inhibition [9]: 34.7%
- inhibition [10]: 3.02%
- inhibition [11]: 32.4%
- inhibition [12]: -2.33%
- inhibition [13]: -0.32%
- inhibition [14]: -0.66%
- inhibition [15]: 3.74%
- inhibition [16]: -1.67%
- inhibition [17]: -0.57%
- inhibition [18]: -1.43%
- inhibition [19]: -0.07%
- inhibition [20]: 0.83%

Structure (SMILES): CCc1nccc2c1nc(-c1nonc1N)n2CC
- inhibition [1]: 2.23%
- inhibition [2]: 2.9%
- inhibition [3]: 7.05%
- inhibition [4]: 2.47%
- inhibition [5]: 6.3%
- inhibition [6]: -0.4%
- inhibition [7]: 3.18%
- inhibition [8]: 0.44%
- inhibition [9]: 7.97%
- inhibition [10]: 2.74%
- inhibition [11]: 8.38%
- inhibition [12]: -0.74%
- inhibition [13]: 6.91%
- inhibition [14]: 0.62%
- inhibition [15]: 9.48%
- inhibition [16]: 3.7%
- inhibition [17]: 3.34%
- inhibition [18]: -1.66%
- inhibition [19]: 0.54%
- inhibition [20]: 1.33%
